First the molecules themselves.
B1: VH:VL chains; a variant is named by its letters at X, in order (parent)
chain 1: QVQLVQSGAEVKKPGASVKVSCKASGYTFTDYXMHWVRQAPGQGLEWMGXVNPNXXXTTYNQKFEGRVTMTTDTSTSTAYMELRSLRSDDTAVYYCARXNXLDXWGQGTTVTVSS
chain 2: DIQMTQSPSSLSASVGDRVTITCSVSSSVSSIYLHWYQQKPGKAPKLLIYSTSNLASGVPSRFSGSGSGTDFTLTISSLQPEDFATYYCQVYSGYPLTFGGGTKVEIK

The other results are listed elsewhere or left out. No count for the full screen is at hand.

In this experiment the parent is B1. In words: yeast display scFab, FACS + sequencing. To be noted: with MET. In short, it runs like this: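 For FACS, yeast displaying a heavy-chain CDR mutant scFab library were labelled with 1 nM HGFR-Fc and anti-Myc (PBSB, 1% milk, 3 h, room temperature), and the top 50% antigen-positive cells were gated. Input and round-3 sorted populations were deep sequenced in two replicates. The binding call was positive for sequences occurring in both antigen-positive samples and negative for sequences occurring only in input.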
Take VKGRSDVY: the antigen binding call is listed as “no binding”.
In the case of FRGRGALF, the antigen binding call is reported as “binds”.
To FRKRGSVF belongs “binds”; to FRGRGSVF, “binds”; to FRGRGSLF, “binds”.
To ARAAGDVF belongs “no binding”; to YRGAGSGS, “binds”; to YRGAGSGD, “binds”.
Under YRGGSSGY stands “binds”; under YRGAGSGY, “binds”; under AERRDDGA, “no binding”.
For VAGGGAGV, the antigen binding call was “no binding”.
To YAGGDDSA belongs “no binding”; to VTTKSFGV, “no binding”; to YAGAGAVY, “no binding”.
Under YRGAGAGS stands “binds”; under ARGAGYGS, “no binding”.
As for YRGAGAVS, the antigen binding call is recorded as “binds”.
Turning to YRGAGAWS, the antigen binding call is “binds”.
For the variant YRGAGYGS, the antigen binding call is recorded as “no binding”.
For the variant YRGAGAVY, the antigen binding call is on record as “binds”.
Take DEETNSGA: the antigen binding call is listed as “no binding”.
With AREGDDVA, the antigen binding call is “no binding”.
As for YRGRAAVS, the antigen binding call is listed as “binds”.
Under YARRAAVS stands “no binding”.
As to YRGGGSGS, the antigen binding call is recorded as “binds”.
On to YTGTSAVS, for which the antigen binding call is reported as “no binding”.
With YRGRGFAD, the antigen binding call is “binds”.
On to YRGGGFAD, for which the antigen binding call is given as “binds”.
Regarding YKGAAFAD, the antigen binding call is “no binding”.
To YAAGGFAY belongs “no binding”.
Under YRGRGYAY stands “binds”; under YRGRGFAY, “binds”.
Under VATGDDVA stands “no binding”.
With SATKTVVV, the antigen binding call was “no binding”.
In the case of VTGEDSGV, the antigen binding call was “no binding”.
To YKGRGFAY belongs “binds”; to SKGASFAY, “no binding”; to DTGTGDSA, “no binding”.
As to DAGGGDVV, the antigen binding call is “no binding”.
Consider VEGGNDGA, for which the antigen binding call is listed as “no binding”.
To YAGGGDWA belongs “no binding”.
Under DREEGDVV stands “no binding”; under YRKGSSGV, “binds”; under YRKRGDVV, “binds”.
Under YRKRGSLV stands “binds”.
For the variant YRKRGSVV, the antigen binding call is recorded as “binds”.
Under DAGGDDGA stands “no binding”; under AARADAVY, “no binding”; under DARETFLD, “no binding”.
Take SGREGDWD: the antigen binding call is listed as “no binding”.
Regarding VRKGGSGV, the antigen binding call was “binds”.
Regarding YRKRGSLY, the antigen binding call was “binds”.
Consider YRKGGSGV, for which the antigen binding call was “binds”.
Turning to VEKGGSGV, the antigen binding call is “no binding”.
To YRKRGVGV belongs “no binding”.
To YRKRGSGV belongs “binds”; to DGGGASSA, “no binding”.
Under YTAGSDGA stands “no binding”; under SEARSDAD, “no binding”; under VEGGGDVY, “no binding”.
Regarding VAEKGDGV, the antigen binding call was “no binding”.
Under VTAGDDGV stands “no binding”; under VKRGDDVV, “no binding”.
Under YKKGAAGF stands “binds”; under YGTAAFGF, “no binding”.
As for YKRGDAVF, the antigen binding call is reported as “binds”.
Under VGGGAAGF stands “no binding”; under YKRGSSGF, “binds”; under YKRGSAGF, “binds”.
To YARADDVF belongs “no binding”; to FGKGGFGY, “no binding”.
Turning to YARADSGD, the antigen binding call is “no binding”.
YATEDSGF: the antigen binding call is reported as “binds”.
YAARASGF: the antigen binding call is recorded as “no binding”.
To YKRGDSGF belongs “binds”.
Turning to AGTKADVV chain 1 G108S, the antigen binding call is given as “no binding”.
To VKGKGDVY belongs “no binding”; to DATGGSSY, “no binding”.
With YKGKGSLY, the antigen binding call was “binds”.
Consider YKGKGSSY, for which the antigen binding call is given as “binds”.
As to YKTKGSSY, the antigen binding call is “binds”.
For VGTKGSSA, the antigen binding call is recorded as “no binding”.
In the case of FRAKGSAD, the antigen binding call is “binds”.
To FRGKGSAD belongs “binds”; to YRGKSSAD, “binds”; to FKGKGSAD, “binds”.
To FKGRGSAA belongs “binds”.
For YAGKTSAD, the antigen binding call is given as “no binding”.
Under DAAGASVD stands “no binding”.
In the case of YTKGTSVA chain 1 E65K, the antigen binding call is “no binding”.
To DKEGGFGV belongs “no binding”.
Under DEGGTDGS stands “no binding”; under SRATAYSD, “no binding”.
With YRGKGSAD, the antigen binding call was “binds”.
To VEGAADVD belongs “no binding”.
Under VTGGGASF stands “no binding”; under YRKGGSVS, “binds”.
To DTKGDSVS belongs “no binding”.
Consider YRKRGSVF, for which the antigen binding call is listed as “binds”.
Under YRTRSSVS stands “binds”; under YRKGSSVS, “binds”.
Under VEGTSSLD stands “no binding”; under FRGEGSVS, “binds”.
Turning to FAATDSVS, the antigen binding call was “no binding”.
To YRGEGAVS belongs “binds”.
To FRGEGAVS belongs “binds”.
Under FKGEGFGS stands “no binding”; under VRRRGALD, “binds”.
On to VTERSALD, for which the antigen binding call is on record as “no binding”.
For VRKRGALD, the antigen binding call is recorded as “binds”.
To VEEEGALD belongs “no binding”; to VGGTSALD, “no binding”; to VKEKGALD, “no binding”.
As for VRRGGALD, the antigen binding call is given as “binds”.
As for ATGEADAS, the antigen binding call is “no binding”.
As to DAEATSWV, the antigen binding call is reported as “no binding”.
DTGTGAGD: the antigen binding call is “no binding”.
As for AEEKGSGD, the antigen binding call is on record as “no binding”.
Under YATKGAWA stands “no binding”.
In the case of YKGKGAWA, the antigen binding call is on record as “binds”.
To VKGKGASA belongs “no binding”; to VRGKGASA, “binds”.
Regarding YRGKGAWA, the antigen binding call was “binds”.
On to VRTEDDVA, for which the antigen binding call is on record as “no binding”.
With VRTEDAWA, the antigen binding call is recorded as “binds”.
Under VRTEDSWA stands “no binding”; under VARADSGV, “no binding”.
For VEAGDAAV, the antigen binding call is recorded as “no binding”.
To VRGGDDWA belongs “no binding”; to YEGTGSWA, “no binding”.
Under VRGKGAWA stands “binds”.
Under YRGKSSWA stands “binds”; under YRGKGSWA, “binds”.
Consider YKGKGSWA, for which the antigen binding call is reported as “binds”.
For VEGGGAWA, the antigen binding call is given as “no binding”.
Regarding DAARGDAA, the antigen binding call is reported as “no binding”.
To VTGTGAGV belongs “no binding”.
On to YRGAGSGV, for which the antigen binding call was “binds”.
Regarding YRGAGAWV, the antigen binding call was “binds”.
Turning to YRGAGAGV, the antigen binding call is on record as “binds”.
Regarding DTGTGAGV, the antigen binding call is “no binding”.
To YRGTGAGV belongs “binds”; to YETGNVWF, “no binding”.
For DKEGGAVV, the antigen binding call is recorded as “no binding”.
Under DAGGGDWV stands “no binding”; under VTTRADVF, “no binding”.
To DGGRAFWF belongs “no binding”; to VARKGVGV, “no binding”.
Under YRGAGALV stands “binds”; under YTGTSDWV, “no binding”.
In the case of YTRGSAWV, the antigen binding call is given as “no binding”.
Under YRRGSASV stands “binds”; under YKRGSASV, “binds”; under VKEADAWV, “no binding”.
On to YARADSSV, for which the antigen binding call is “no binding”.
YRRGSSSV: the antigen binding call is “binds”.
To YKRGSAWV belongs “binds”.
Turning to YKRRDAWV, the antigen binding call is reported as “no binding”.
For the variant SKKGDFWV, the antigen binding call is given as “no binding”.
To VETEGDWD belongs “no binding”; to VRAETDVY, “no binding”; to YRRGSSLV, “binds”.
Under DAEGDAGD stands “no binding”; under VGGRGDGS, “no binding”.
Consider VKGRGAGS, for which the antigen binding call is on record as “binds”.
To VKGRASAS belongs “no binding”; to VKGRGSGS, “binds”; to VKGGSFGS, “no binding”.
Take VTEGGDVA: the antigen binding call is “no binding”.
With YTTGGDWA, the antigen binding call is “no binding”.
Under DATGGSVD stands “no binding”; under DTGGDDGF, “no binding”.
YARADDAS: the antigen binding call is “no binding”.
VETGGAVA: the antigen binding call is given as “no binding”.
As for VRTGGAAA, the antigen binding call is reported as “binds”.
As to VETGGAAA, the antigen binding call was “no binding”.
For the variant VRRGGAAA, the antigen binding call is “binds”.
To VRRGGSAA belongs “binds”; to VEGEDAAA, “no binding”.
VEGGGDWA: the antigen binding call is listed as “no binding”.
To VEGAASWF belongs “no binding”; to SRKGAASD, “no binding”; to YRKGSASD, “binds”.
Under YRKGAASD stands “binds”; under YTAGSALV, “no binding”; under VRARGALV, “binds”.
For YRARGALV, the antigen binding call is “binds”.
As for YRAKSALV, the antigen binding call was “binds”.
On to VEAGDALV, for which the antigen binding call is reported as “no binding”.
VRAGDALV: the antigen binding call is “no binding”.
With VGGTGDVF, the antigen binding call was “no binding”.
As to DGGADVGA, the antigen binding call is on record as “no binding”.
To DKGTDVGA belongs “no binding”.
Take FRRGSSGD: the antigen binding call is reported as “binds”.
FRRGGSGS: the antigen binding call was “binds”.
As to FRRGSSGS, the antigen binding call was “binds”.
FRRGGSGV: the antigen binding call is “binds”.
To FARGASGV belongs “no binding”; to DAGAAAGD, “no binding”.
Under DKREADVA stands “no binding”; under FRAGGSAA, “binds”.
As to FKKGSFGA, the antigen binding call is recorded as “no binding”.
As for FKKGSAVA, the antigen binding call was “binds”.
Under FKKGSSAA stands “binds”.
Under VKRGSSAA stands “binds”; under FEEEGSAA, “no binding”; under FKGEDAVA, “no binding”.
To FKGEGDAA belongs “no binding”; to ATTKSDAA, “no binding”.
Take SREAADWV: the antigen binding call is reported as “no binding”.
To DAGGGDVA belongs “no binding”; to DARENAGY, “no binding”.

The values are drawn from the emibetuzumab library of Makowski et al. (2022).
